# Bioassay records: PubChem, several laboratories
# Most compounds without a hit are left out; they make up all but 32% or so of the library.
# CYP2C9 inh – inhibitors of human CYP2C9. inhibition, % at 5 µM. CYP2C9 Supersomes, luciferin-H conversion, luminescence. AID 777. actives 20% (n = 96,000);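 active = blocking of liver enzyme CYP2C9 beyond about 50% at 5 µM, limit read from the data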
# CYP2C9 act – activators of human CYP2C9; actives 1.4% (n = 96,000); activation factor at 5 µM; AID 1024; recombinant CYP2C9, luciferin-H conversion, luminescence; active compounds read high; factor 1 = untreated enzyme, 0 = blocked;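 active = activation factor of 2 or more for CYP2C9 at a 5 µM dose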
# PostGolgi yeast – growth inhibition of a yeast mutant, post-Golgi transport screen. post-Golgi transport phenotypic cell assay. inhibition, % at 10 µM. actives 0.9% (n = 98,000). AID 739;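 note: yeast cells grown in 1536-well plates; yeast grown about 18 h at 30C before absorbance read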
# CYP2C19 inhib – blocks human cytochrome P450 2C19. AID 778. CYP2C19 Supersomes, luciferin-H EGE luminescence, 30 min. inhibition, % at 5 µM. P33261. actives 21% (n = 96,000);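 active = CYP2C19 inhibition above a set limit at 5 µM in the primary screen, cut at about 50% in these data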
# Target sequence (P33261 whole entry, looked up): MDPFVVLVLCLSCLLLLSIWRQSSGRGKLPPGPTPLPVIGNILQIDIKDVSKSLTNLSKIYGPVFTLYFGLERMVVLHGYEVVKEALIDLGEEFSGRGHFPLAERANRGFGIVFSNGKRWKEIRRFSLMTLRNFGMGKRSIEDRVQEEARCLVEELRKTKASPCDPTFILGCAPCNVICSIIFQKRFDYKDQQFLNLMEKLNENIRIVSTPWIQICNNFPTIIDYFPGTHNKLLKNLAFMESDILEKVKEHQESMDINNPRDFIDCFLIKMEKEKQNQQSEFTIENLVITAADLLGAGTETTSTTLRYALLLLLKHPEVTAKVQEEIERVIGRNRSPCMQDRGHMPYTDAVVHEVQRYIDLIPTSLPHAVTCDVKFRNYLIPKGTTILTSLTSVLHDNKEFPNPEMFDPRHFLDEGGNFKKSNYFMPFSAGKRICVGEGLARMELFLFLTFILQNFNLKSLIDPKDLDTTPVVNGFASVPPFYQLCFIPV
# PostGolgi ctrl – growth of the yeast control strain, post-Golgi counter-screen; efflux-deficient yeast background strain, growth absorbance A615, 16 h; actives 5% (n = 98,000); inhibition, % at 10 µM; AID 738
# CYP2C19 act – cytochrome P450 2C19 (human) activation; activation factor at 5 µM; 96,000 tested, under 10 active; P33261; recombinant CYP2C19, luciferin-H EGE luminescence; active compounds read high; 0 = fully inhibited enzyme, 1 = untreated enzyme; AID 1025;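 active = activation factor of at least 2 at 5 µM in the primary screen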
# Hits are given with their value; – = inactive; · = not tested or not shown. Cut-off read from the data, not from the text of the source, unless noted: active = inhibition above about 30%; inactive = the rest.
SMILES,CYP2C9 inh,CYP2C9 act,PostGolgi yeast,CYP2C19 inhib,PostGolgi ctrl,CYP2C19 act
Cc1ccc(C2C3=C(CC(C)(C)CC3=O)Nc3n[nH]c(C)c32)cc1 (stereo not drawn),–,–,–,–,–,–
CC1(C)NC(=O)N(CCCCOc2ccc3ccccc3c2Cl)C1=O,–,–,–,95.3,40.8,–
CCOC(=O)CC(=O)CSc1nc(-c2cccnc2)ccc1C#N,–,–,–,–,–,–
COc1cccc(C2CC(c3cccc(C)c3)n3ncnc3N2)c1 (stereo not drawn),67,–,–,74,–,–
Cc1cccc(C2NS(=O)(=O)N=C2N)c1 (stereo not drawn),–,–,–,–,–,–
Cc1ccc2c(c1)nnn2C1CCN(CC(=O)Nc2ccc3c(c2)OCCO3)CC1,50.1,–,–,–,–,–
O=C(Nc1cc(C(F)(F)F)ccc1F)C1CCC1,–,–,–,–,–,–
COC(=O)C1=C(C)NC(C)=C(C(=O)OC)C1c1cn(-c2ccccc2)nc1-c1ccco1,83,–,–,–,69,–
CCOC(=O)Cc1csc(NC(=O)COc2ccc(N(C)S(=O)(=O)c3cccs3)cc2)n1,95,–,–,96,–,–
CC(Sc1nc(-c2ccccc2)cc(C(F)(F)F)n1)C(=O)N1CCC(C(N)=O)CC1 (stereo not drawn),·,·,–,·,–,·
COc1ccc(OC)c(C2C(C(=O)Nc3nc4ccccc4s3)=C(C)NC3=C2C(=O)CCC3)c1 (stereo not drawn),74.1,–,–,63.9,–,–
CCCCC(CCC(=O)Nc1nccs1)C(=O)O (stereo not drawn),–,–,–,–,–,–
Cc1nn(-c2ccccc2)c(Cl)c1C1C(C#N)=C(N)Oc2c1c(C)nn2-c1ccccc1 (stereo not drawn),91.2,–,–,80.7,–,–
Cc1ccc(C(=O)C(NC(=O)c2ccco2)N2CCOCC2)cc1 (stereo not drawn),–,–,–,–,–,–
O=C(OCCNc1ncc(C(F)(F)F)cc1Cl)c1ccc(S(=O)(=O)N2CCOCC2)cc1,–,–,–,69.1,–,–
Cn1c(=O)c2c(-c3ccccc3)n(-n3cnnc3)cc2n(C)c1=O,–,–,–,–,–,–
Cn1c(C(=O)N2CCN(c3cccc(C(F)(F)F)c3)CC2)cc2sccc21,–,–,–,–,48.1,–
COC(=O)c1ccccc1NC(=O)CSc1nc(NC(=O)c2ccccc2)c2c(C)c(C)oc2n1,87.1,–,–,69.1,–,–
COc1ccccc1CNC(=O)C1CCC(CNc2c(N3CCOCC3)c(=O)c2=O)CC1 (stereo not drawn),–,–,–,–,–,–
CCNC(=O)NC(=O)COC(=O)CNC(=O)COc1ccccc1,–,–,–,–,–,–
Cc1ccc(S(=O)(=O)Nc2cccc(C(=O)Nc3cc(C)ccn3)c2)cc1,–,–,–,–,–,–
O=[N+]([O-])c1cccc(Cl)c1NCCNS(=O)(=O)c1ccccc1,–,2,–,60,–,–
CCOC(=O)C1CCCN(c2c(N3CCN(c4ccccn4)CC3)c(=O)c2=O)C1 (stereo not drawn),–,–,–,–,–,–
Clc1ccc(Cn2ncc3c(N4CCCCC4)ncnc32)cc1,–,–,–,–,–,–
O=C(CSc1nc(-c2ccccc2)cs1)N1CCN(C(=O)c2ccco2)CC1,–,–,–,62,–,–
SMILES,CYP2C9 inh,CYP2C9 act,PostGolgi yeast,CYP2C19 inhib,PostGolgi ctrl,CYP2C19 act
CC(C)n1c(=S)[nH]c2ccccc2c1=O,–,–,–,–,–,–
O=C(Nc1nccc(-c2cccs2)n1)c1ccccc1Cl,–,–,–,–,–,–
COCCNC(=O)c1ccccc1-c1ccccc1C(=O)O,–,–,–,–,–,–
COc1cccc(-n2c(Cc3cc(=O)[nH]c(=O)[nH]3)nnc2SCC(=O)N2CCC(C)CC2)c1,–,–,–,–,–,–
O=C(NCc1ccccn1)/C(=N/O)c1ccccc1,–,–,–,–,–,–
CCCC(=O)N1CCN(c2ccc(NC(=O)c3cc4ccccc4o3)cc2Cl)CC1,82,–,86,81,50,–
OCCNc1ncnc2c1c(-c1ccccc1)c(-c1ccccc1)n2Cc1ccco1,56,–,–,–,33,–
Fc1ccc(-n2c(Cc3ccccc3)nnc2SCc2nc(-c3cccs3)no2)cc1,74,–,–,–,33,–
CCCCc1ccc(NC(=O)OC)cc1,65,–,–,–,–,–
COc1cccc(-c2cc(C(=O)N3C(C)CCCC3C)no2)c1 (stereo not drawn),–,–,–,–,–,–
Cc1nn(C)cc1C(=O)Nc1cc(Oc2ccc(Cl)cc2)cc([N+](=O)[O-])c1,52,–,–,–,–,–
CCOc1ccc(C(OC(=O)c2ccco2)C(=O)NCc2ccc(C)cc2)cc1 (stereo not drawn),–,–,–,–,–,–
Cc1nnc(SCC(C)C)[nH]c1=O,–,–,–,–,–,–
Cc1cccc(OCC(=O)N(Cc2cccs2)C2CCS(=O)(=O)C2)c1C (stereo not drawn),–,–,–,–,–,–
CCN(CC)CC#CCC(C)(c1ccccc1)c1ccccc1,71.6,–,–,93.6,–,–
COCc1[nH]nc2c1C(c1ccc(OC)c(OC)c1)C(C#N)=C(N)O2 (stereo not drawn),–,–,–,–,–,–
Cc1ccc(CNC(=O)c2cc3c(-c4ccc(Cl)cc4)nn(C)c3s2)o1,63,–,–,–,53,–
COc1ccc(-n2c(-c3cccc(C)c3[N+](=O)[O-])n[nH]c2=S)cc1,–,–,–,–,–,–
O=C(c1cccs1)N1CCN(S(=O)(=O)c2ccccc2)CC1,70,–,–,97,–,–
Cc1nc2nc(SCC(=O)C(C)(C)C)[nH]c2cc1Br,–,–,–,–,–,–
COc1ccc2nc(SCC(=O)Nc3c(C)cccc3C)[nH]c2c1,84,–,–,52,–,–
O=C(NNC(=O)c1cccnc1)Nc1cccc2ccccc12,–,–,–,–,–,–
CCN(c1cccc(C)c1)S(=O)(=O)c1cnc[nH]1,98.2,–,–,96.7,–,–
Cc1cccc(C)c1NC(=O)CNc1ccccc1,–,–,–,–,37.4,–
Cc1ccc(NC(=O)Nc2ccccc2C(=O)NCc2ccccc2)cc1,–,–,–,–,–,–
O=C(CCC(=O)OCCCC(F)(F)C(F)(F)F)Nc1ccc(Cl)cc1Cl,–,–,–,70,–,–
CC(=O)Nc1nc(C)c(Oc2ccc(Cl)cc2Cl)c(=O)[nH]1,–,–,–,–,–,–
O=C(Nc1ccccc1)N(C1=NCCC1)c1ccc(OC(F)F)cc1,79.4,–,–,50.5,–,–
CCC(=O)c1cn(CC(=O)NCc2cccnc2)c2ccccc12,91,–,–,86,–,–
O=C(c1noc2c1CCCC2)N1CCOCC1,–,–,–,–,–,–
